According to PubChem BioAssay (NCATS):

Biological target: Guanidinoacetate N-methyltransferase (Homo sapiens) (UniProt Q14353)
Assay: Confirmatory Screen for Target Class Profiling of Small Molecule Inhibitors of Methyltransferases (AID 1745852)
Settings: MTase-Glo luminescence, SAH detection, recombinant enzyme; at 57.3 µM (top of the series)
% is set by controls: 0 for no effect and ±100 for the full control effect.

SMILES | activity change, negative = inhibition [%]
CCc1cccc(N(C)C(N)=Nc2cccc3ccccc23)c1 | 4.76
CCc1c(C)[nH]c2c1C(=O)C(CN1CCOCC1)CC2 (configuration not stated) | -2.7
CCCN1C[C@H](CSC)C[C@@H]2c3cccc4[nH]cc(c34)C[C@H]21 | 5.03
NC(N)=N/N=C/c1c(Cl)cccc1Cl | 0.25
COC(=O)[C@@H](N)Cc1ccc(O)c(O)c1 | 1.23
CCC(=O)c1ccc2c(c1)N(CCCN(C)C)c1ccccc1S2 | 4.3
NC1=NCC2c3ccccc3Cc3ccccc3N12 (configuration not stated) | 4.05
COc1cc(C(=O)OCCCN2CCCN(CCCOC(=O)c3cc(OC)c(OC)c(OC)c3)CC2)cc(OC)c1OC | 9.88
CN(C)[C@@H]1C(=O)C(C(N)=O)=C(O)[C@@]2(O)C(=O)C3=C(O)c4c(O)ccc(Cl)c4[C@@H](O)[C@H]3C[C@@H]12 | 8.05
CCCN(CCC)CCc1cccc2c1CC(=O)N2 | 6.02
CC1=C(C)C(=O)C(CCCCC#CCCCC#CCO)=C(C)C1=O | 4.63
CN(C)CC[C@@H](c1ccc(Br)cc1)c1ccccn1 | 1.79
